# Results from PubChem BioAssay (Tox21).
# Inconclusive results are not listed. Where a call stands in place of a potency, no number is given. Values without a mark were called inactive. Active and inactive are the calls of the source. The call rests on the fitted dose curve; in most records, active means well fitted cell-killing curve with a large enough effect in the repeat runs; inconclusive means weak or mixed curves, or effect the other way; inactive means flat fitted curve, though single readings scatter.
# Assays:
# [1] = cAMP Responsive Elements (CRE) small molecule antagonists, cell-based qHTS assay: qHTS cell viability counter screen (AID 2060913); further: nearly all actives have a fitted effect of over 40% in size
# Summary of the method: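 Cytotoxicity counter screen multiplexed with the CRE-bla antagonist read: HEK293T cells in DMEM with dialyzed FBS and 25 mM HEPES were treated 3 hrs under 0.25 uM final NKH477, then viability measured by CellTiter-Glo luminescence.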
# [2] = cAMP Responsive Elements (CRE) small molecule agonists, cell-based qHTS assay: qHTS cell viability counter screen (AID 2060914);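 further: viability read after 3 h of compound exposure; nearly all actives have a fitted effect of over 50% in size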
# Summary of the method: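 CRE-bla HEK 293T cells, plated 18 h at 37 °C, were exposed to compounds for 3 h at 37 °C/5% CO2. Viability was then measured in the same wells by CellTiter-Glo luminescence after 30 min at room temperature.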
# Potency means the concentration at half of the fitted maximal effect.
Compound,Potency [1],Potency [2]
O=C(O)c1cc(Oc2ccc(C(F)(F)F)cc2Cl)ccc1[N+](=O)[O-],inactive,inactive
CCOP(=S)(OCC)SCS(=O)(=O)C(C)(C)C,inactive,inactive
OCC(Cl)CCl (stereo not given),inactive,inactive
COC(=O)c1c(C(F)F)nc(C(F)(F)F)c(C2=NCCS2)c1CC(C)C,inactive,inactive
CCCCC(CC)COP(=O)(Oc1ccccc1)Oc1ccccc1 (stereo not given),inactive,inactive
C/C=C/CC#N,inactive,inactive
CC(=O)C(Cl)Cl,inactive,inactive
Cc1cccc(OP(=O)(Oc2cccc(C)c2)Oc2cccc(C)c2)c1,inactive,inactive
Cn1[nH]nnc1=S,inactive,inactive
CC(C)(c1ccccc1)c1ccc(O)cc1,inactive,inactive
O=C(CCCN1CCC2(CC1)C(=O)NCN2c1ccccc1)c1ccc(F)cc1,inactive,inactive
OCCOc1ccccc1,inactive,inactive
Oc1cc(Cl)ccc1Cl,inactive,inactive
CC(C)CCCCCOC(=O)c1ccccc1C(=O)OCCCCCC(C)C,inactive,inactive
Cc1ncc(C[n+]2csc(CCO)c2C)c(N)n1,inactive,inactive
CCCC[n+]1cccc(C)c1,inactive,inactive
N#CC(C#N)=C(C#N)C#N,inactive,inactive
CCOP(=S)(OCC)SCCl,inactive,inactive
CCCCOCC1CO1 (stereo not given),inactive,inactive
C=C(C)C(=O)[O][Sn]([CH2]CCC)([CH2]CCC)[CH2]CCC,7.7 µM (active),4.86 µM (active)

Compound,Potency [1],Potency [2]
CCCCC(CC)CO[N+](=O)[O-] (stereo not given),inactive,inactive
CCCCS(=O)(=O)Cl,inactive,inactive
CCCCc1c(C)nc(NCC)[nH]c1=O,inactive,inactive
Oc1cccc(-c2ccccc2)c1,inactive,inactive
Nc1c(Cl)c(Cl)nc(C(=O)O)c1Cl,inactive,inactive
CNCC(O)c1ccc(O)cc1 (stereo not given),inactive,inactive
O=[N+]([O-])c1ccc(CBr)cc1,inactive,inactive
O=[N+]([O-])c1ccc2ccc3cccc4ccc1c2c34,inactive,inactive
ClCBr,inactive,inactive
C[C@@H]1C[C@@H]([C@H](O)CC2CC(=O)NC(=O)C2)C(=O)[C@@H](C)C1,inactive,inactive
CSc1nnc(C(C)(C)C)c(=O)n1N,inactive,inactive
O=C1CCCO1,inactive,inactive
CCCC[n+]1ccccc1,inactive,inactive
C1CCC(C2CCCCC2)CC1,inactive,inactive
C/C=C/c1ccc2c(c1)OCO2,inactive,inactive
CCCC[N+](=O)[O-],inactive,inactive
O=C(O)C(F)(F)C(F)(F)C(F)(F)C(F)(F)C(F)(F)C(F)(F)C(F)(F)C(F)(F)F,inactive,inactive
CCc1ccc(C(=O)NN(C(=O)c2cc(C)cc(C)c2)C(C)(C)C)cc1,inactive,inactive
CN1COCN(Cc2cnc(Cl)s2)/C1=N\[N+](=O)[O-],inactive,inactive
CN(C)C1CCCCC1,inactive,inactive

Compound,Potency [1],Potency [2]
O=[N+]([O-])c1ccc(Oc2ccc(Cl)cc2Cl)cc1,inactive,inactive
O=C/C=C/c1ccco1,inactive,inactive
COP(=S)(OC)Oc1ccc(Sc2ccc(OP(=S)(OC)OC)cc2)cc1,inactive,inactive
CCCCCCOC(=O)c1ccccc1C(=O)OCCCCCC,inactive,inactive
CCOP(=S)(OCC)SCSCC,inactive,inactive
CC1CC(=O)O1 (stereo not given),inactive,inactive
BrCCCBr,inactive,inactive
CC(C)(O)C(=O)Nc1ccc([N+](=O)[O-])c(C(F)(F)F)c1,inactive,inactive
O=C1NCN(c2ccccc2)C12CCN(CCCOc1ccc(F)cc1)CC2,inactive,inactive
CC(=O)NNc1ccccc1,inactive,inactive
COc1ccc(C=O)cc1O,inactive,inactive
N#CC(Br)(Br)C(N)=O,inactive,inactive
Nc1c(Cl)cc([N+](=O)[O-])cc1Cl,inactive,inactive
C[N+]1(C)[C@@H]2CC[C@H]1CC(OC(=O)C(CO)c1ccccc1)C2 (stereo not given in full),inactive,inactive
CCCCN(CCCC)N=O,inactive,inactive
CCC1(C2=NCCN2)Cc2ccccc2O1 (stereo not given),inactive,inactive
CC1(C)[C@H](C=C(Cl)Cl)[C@@H]1C(=O)O[C@@H](C#N)c1cccc(Oc2ccccc2)c1,inactive,inactive
COc1cc(-c2ccc(N)c(OC)c2)ccc1N,inactive,inactive
CCC(=O)C(CCN(C)C)(c1ccccc1)c1ccccc1,inactive,inactive
C[C@]12CCC(=O)C=C1CC[C@@H]1[C@@H]2CC[C@@]2(C)[C@H]1CC[C@]2(C)O,inactive,inactive
